In PubChem BioAssay:
Active and inactive are the calls of the source.

Assays:
[1] = optical density shifts of acrAB sulA E. coli – strain DRC41, OD650, 48 h, E. coli filamentation inducer project, primary screen (AID 1152); conditions: higher = more signal, called active from +8 up or from −8 down;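 also: E. coli MC1000 strain DRC41 lacking acrAB efflux pump and sulA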
[2] = probe aLefty1 binding on compound microarray – biochemical, small-molecule microarray, 635/667 nm fluorescence, primary screen (AID 1153); conditions: higher = more signal;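 also: score merges spot fluorescence with signal-to-noise ratio from the scanned slide images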
[3] = plasmodial surface anion channel blockers, osmotic lysis – cell-based, P. falciparum Indochina, OD700, 1 h, primary screen (AID 1154); conditions: P. falciparum Indochina infected RBC osmotic lysis, higher = more signal, called active from +8 up or from −8 down
[4] = plasmodial surface anion channel blockers, osmotic lysis – cell-based, P. falciparum Indochina, OD700, 2 h, primary screen (AID 1155);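 also: lysis reports solute entry through the parasite surface anion channel PSAC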; conditions: P. falciparum Indochina infected erythrocytes, higher = more signal, called active from +8 up or from −8 down
[5] = changes in parasitized red cell lysis, either direction – P. falciparum Indochina, OD700, 3 h, PSAC antagonist project, primary screen (AID 1156); conditions: P. falciparum-infected erythrocytes, osmotic lysis, higher = more signal, called active from +8 up or from −8 down
[6] = plasmodial surface anion channel blockers, osmotic lysis – cell-based, P. falciparum Indochina, OD700, 18 h, primary screen (AID 1157); conditions: P. falciparum Indochina infected erythrocytes, osmotic lysis OD700, 18 h; higher = more signal, called active from +8 up or from −8 down
[7] = S6 kinase pathway phospho-S6 level changes – cell-based, A549, cytoblot, luminescence, serum-stimulated, primary screen (AID 1158); conditions: 5 h, higher = more signal;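 also: serum-stimulated A549 lung adenocarcinoma cells; signal is phosphorylated S6 detected by cytoblot immunostaining with HRP secondary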
[8] = target: NADPH oxidase 2 (Homo sapiens) (UniProt P04839); assay: compounds shifting NOX2 Amplex Red fluorescence – cell-based, HEK293-NOX2, PMA-stimulated, NOX inhibitor project, primary screen (AID 1159); conditions: 45 min, higher = more signal, called active from +8 up or from −8 down; also: test concentration not given here
[9] = target: NADPH oxidase 4 (Homo sapiens) (UniProt Q9NPH5); assay: compounds shifting NOX4 Amplex Red fluorescence – cell-based, HEK293-NOX4, tetracycline-induced, NOX inhibitor project, primary screen (AID 1160); conditions: HEK293-NOX4, Amplex Red H2O2 fluorescence, 45 min; higher = more signal, called active from +8 up or from −8 down
[10] = target: NADPH oxidase 5 (Homo sapiens) (UniProt Q96PH1); assay: compounds shifting NOX5 Amplex Red fluorescence – cell-based, HEK293-NOX5, NOX inhibitor project, primary screen (AID 1161); conditions: HEK293-NOX5, ionomycin, 45 min, higher = more signal
[11] = compound effects on lung adenocarcinoma cell viability – A549, calcein-AM fluorescence, 48 h, basal, profiling panel (AID 1162); conditions: higher = more signal; also: test concentration not given here
[12] = compound effects on differentiated 3T3-L1 adipocyte viability – cell-based, 3T3-L1 adipocytes, calcein-AM fluorescence, 48 h, basal, profiling panel (AID 1163); conditions: 3T3-L1 adipocytes viability, higher = more signal; also: test concentration not given here
[13] = compound effects on hepatocellular carcinoma cell viability – HepG2, calcein-AM fluorescence, 48 h, basal, profiling panel (AID 1164); conditions: higher = more signal; also: test concentration not given here
[14] = compound effects on multiple myeloma cell viability – MM1S, calcein-AM fluorescence, 48 h, basal, profiling panel (AID 1165); conditions: higher = more signal; also: test concentration not given here
[15] = calcein-AM signal in unstimulated myeloma cells – cell-based, calcein-AM fluorescence, 48 h, PK04 Diversity Set, profiling panel (AID 1166); conditions: RPMI8226 myeloma viability, higher = more signal;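 also: cells grown under basal conditions without added stimulus; test concentration not given here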
[16] = JC-1 mitochondrial signal, unstimulated HepG2 cells – cell-based, JC-1 fluorescence, 24 h, 100 nL compound, profiling panel (AID 1167); conditions: HepG2 mitochondrial potential, higher = more signal; also: test concentration not given here
[17] = JC-1 mitochondrial signal, unstimulated adipocytes – cell-based, JC-1 fluorescence, 3T3-L1 adipocytes, 24 h, 100 nL compound, profiling panel (AID 1168); conditions: JC-1 mitochondrial fluorescence, higher = more signal, called active from +8 up or from −8 down; also: test concentration not given here
[18] = JC-1 mitochondrial signal, unstimulated myeloma cells – cell-based, JC-1 fluorescence, RPMI8226, 24 h, 100 nL compound, profiling panel (AID 1169); conditions: JC-1 mitochondrial potential fluorescence, higher = more signal; also: test concentration not given here
[19] = JC-1 mitochondrial signal, unstimulated MM1S myeloma – cell-based, JC-1 fluorescence, 24 h, 100 nL compound, profiling panel (AID 1170); conditions: MM1S mitochondrial potential, higher = more signal; also: test concentration not given here
[20] = resazurin metabolic signal in A549 cells – cell-based, resazurin fluorescence, 24 h, PK04 Diversity Set, profiling panel (AID 1171); conditions: A549 viability, higher = more signal, called active from +8 up or from −8 down; also: test concentration not given here

NADPH oxidase 2 (Homo sapiens), sequence (P04839 whole entry, looked up): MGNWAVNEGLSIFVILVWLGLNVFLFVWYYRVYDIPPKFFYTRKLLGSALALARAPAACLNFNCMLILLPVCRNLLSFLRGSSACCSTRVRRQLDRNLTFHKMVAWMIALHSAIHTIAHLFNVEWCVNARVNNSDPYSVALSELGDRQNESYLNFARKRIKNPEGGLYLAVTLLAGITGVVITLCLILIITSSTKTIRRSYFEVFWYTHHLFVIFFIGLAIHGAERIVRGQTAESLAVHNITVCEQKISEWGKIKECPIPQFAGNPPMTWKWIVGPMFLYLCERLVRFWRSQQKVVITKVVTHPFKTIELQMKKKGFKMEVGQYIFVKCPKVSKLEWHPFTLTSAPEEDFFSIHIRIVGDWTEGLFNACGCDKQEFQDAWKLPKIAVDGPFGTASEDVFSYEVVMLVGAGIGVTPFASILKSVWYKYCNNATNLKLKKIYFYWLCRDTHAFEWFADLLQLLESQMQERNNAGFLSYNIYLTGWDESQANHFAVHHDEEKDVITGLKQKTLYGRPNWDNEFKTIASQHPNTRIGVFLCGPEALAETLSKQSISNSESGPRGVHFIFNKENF
NADPH oxidase 4 (Homo sapiens), sequence (Q9NPH5 whole entry, looked up): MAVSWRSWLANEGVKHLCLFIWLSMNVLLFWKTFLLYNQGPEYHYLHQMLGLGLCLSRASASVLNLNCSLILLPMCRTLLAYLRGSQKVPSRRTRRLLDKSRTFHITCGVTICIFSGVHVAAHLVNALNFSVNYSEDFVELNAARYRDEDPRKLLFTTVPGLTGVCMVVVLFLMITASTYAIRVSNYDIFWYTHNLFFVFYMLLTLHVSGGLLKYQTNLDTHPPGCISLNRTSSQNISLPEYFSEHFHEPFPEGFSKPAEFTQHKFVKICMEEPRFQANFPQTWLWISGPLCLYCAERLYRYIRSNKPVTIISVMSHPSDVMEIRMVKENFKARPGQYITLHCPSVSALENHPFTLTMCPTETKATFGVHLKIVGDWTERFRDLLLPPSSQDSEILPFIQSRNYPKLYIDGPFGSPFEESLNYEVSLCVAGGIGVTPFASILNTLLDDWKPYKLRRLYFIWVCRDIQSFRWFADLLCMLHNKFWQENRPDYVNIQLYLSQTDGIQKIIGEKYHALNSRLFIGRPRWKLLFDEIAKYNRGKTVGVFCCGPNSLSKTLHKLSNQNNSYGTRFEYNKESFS
NADPH oxidase 5 (Homo sapiens), sequence (Q96PH1 whole entry, looked up): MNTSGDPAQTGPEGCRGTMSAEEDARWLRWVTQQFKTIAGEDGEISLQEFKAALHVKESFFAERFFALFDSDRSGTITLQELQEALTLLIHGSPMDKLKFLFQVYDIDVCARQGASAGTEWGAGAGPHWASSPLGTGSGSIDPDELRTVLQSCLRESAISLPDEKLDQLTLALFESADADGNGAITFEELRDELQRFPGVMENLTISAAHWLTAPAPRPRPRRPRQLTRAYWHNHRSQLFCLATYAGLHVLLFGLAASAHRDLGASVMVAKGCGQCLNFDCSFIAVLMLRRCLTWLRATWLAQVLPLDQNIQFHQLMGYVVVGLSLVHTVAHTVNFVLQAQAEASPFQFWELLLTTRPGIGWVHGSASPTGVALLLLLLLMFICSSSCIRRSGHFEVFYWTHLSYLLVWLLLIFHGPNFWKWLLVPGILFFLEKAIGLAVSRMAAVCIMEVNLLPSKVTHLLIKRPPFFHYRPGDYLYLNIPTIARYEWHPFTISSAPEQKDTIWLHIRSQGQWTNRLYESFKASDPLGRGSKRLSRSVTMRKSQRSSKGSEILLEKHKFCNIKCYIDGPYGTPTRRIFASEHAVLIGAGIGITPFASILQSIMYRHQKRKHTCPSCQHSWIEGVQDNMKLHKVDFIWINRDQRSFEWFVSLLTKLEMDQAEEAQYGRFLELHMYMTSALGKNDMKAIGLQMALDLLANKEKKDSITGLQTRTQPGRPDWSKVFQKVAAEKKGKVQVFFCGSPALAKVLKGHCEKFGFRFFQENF

SMILES | z-score [1] | composite z-score [2] | z-score [3] | z-score [4] | z-score [5] | z-score [6] | z-score [7] | z-score [8] | z-score [9] | z-score [10] | z-score [11] | z-score [12] | z-score [13] | z-score [14] | z-score [15] | z-score [16] | z-score [17] | z-score [18] | z-score [19] | z-score [20]
Cc1cc2c(c(=O)o1)[C@H](O)[C@H]1O[C@H]1C2=O | -0.743 (inactive) | -0.237 | -0.228 (inactive) | 0.496 (inactive) | 0.716 (inactive) | 0.0033 (inactive) | -0.573 | 1.67 (inactive) | -1.04 (inactive) | -1.39 | -0.728 | 0.287 | -1.03 | -3.45 | -2.96 | -1.31 | -0.883 (inactive) | 0.433 | -1.12 | -0.506 (inactive)
O=C1C[C@]2(c3ccc([N+](=O)[O-])cc3)C(=O)N(CCN3CCOCC3)c3cc(CO)ccc3[C@H]2N1CC12CC3CC(CC(C3)C1)C2 | 0.319 (inactive) | 0.056 | 1.4 (inactive) | -0.103 (inactive) | 1.68 (inactive) | 0.45 (inactive) | 0.349 | 0.194 (inactive) | -1.09 (inactive) | -2.03 | -0.677 | 0.15 | -0.227 | -0.208 | -1.96 | -0.141 | 0.0692 (inactive) | -0.043 | 0.0356 | 0.723 (inactive)
C[C@H]1Cc2c(-c3ccccc3)nc3c(c2CO1)CN(CCOc1ccccc1)CC3 | 0.503 (inactive) | -0.199 | 1.65 (inactive) | 0.407 (inactive) | 0.301 (inactive) | 0.0748 (inactive) | 0.426 | 0.17 (inactive) | -0.0187 (inactive) | -0.605 | 2.68 | 0.173 | 1.27 | 0.785 | 0.11 | 0.932 | 0.281 (inactive) | -0.324 | -0.439 | -0.31 (inactive)
CCN1C(=O)[C@H]2[C@H]3[C@H](O)[C@H](O)CC(=NOC[C@@H](C)[C@H](OCc4ccccc4)C(C)C)[C@@H]3CC[C@H]2C1=O | 0.618 (inactive) | -0.144 | 0.551 (inactive) | 0.106 (inactive) | 0.061 (inactive) | 0.0723 (inactive) | -0.357 | -0.136 (inactive) | 0.338 (inactive) | -0.287 | -0.0364 | 0.387 | -0.755 | -1.76 | -1.24 | -1.39 | -2.19 (inactive) | -0.279 | -0.187 | -0.295 (inactive)
COCCCNC(=O)[C@@]1(CCS(=O)(=O)c2ccccc2)N=C(c2ccc(OCCCO)cc2)O[C@H]1c1ccccc1 | 2.46 (inactive) | 0.812 | 28.5 (active) | 21 (active) | 1.08 (inactive) | 1.55 (inactive) | 0.326 | 3.58 (inactive) | 1.71 (inactive) | -0.339 | 2.27 | 0.217 | 1.84 | -0.345 | -0.193 | 0.887 | -0.468 (inactive) | 0.243 | 0.508 | 0.486 (inactive)
